The text below walks through data of PubChem BioAssay (Tox21).

Experiment [1] is described as follows: qHTS assay to identify small molecule antagonists of the glucocorticoid receptor (GR) signaling pathway - cell viability counter screen (AID 720693). Note: nearly all actives have a fitted effect of over 55% in size. On the technique in general: In qHTS, concentration-response curves come from the screen itself.
Experiment [2] is described as follows: qHTS assay for identifying genotoxic compounds that show differential cytotoxicity against isogenic chicken DT40 cell lines with known DNA damage response pathways - Rev3 mutant cell line (AID 743014). Note: nearly all actives have a fitted effect of over 55% in size. Note: potency is the fitted concentration of half-maximal effect.
Experiment [3] deals with Androgen receptor (Homo sapiens) (UniProt P10275). Put plainly: qHTS assay to identify small molecule antagonists of the androgen receptor (AR) signaling pathway (AID 743035; active = well fitted inhibition curve with a large enough effect in the signal ratio in the repeat runs, not every such curve was filed as active; the % refers to the signal ratio; note: potency is the fitted concentration of half-maximal effect). The method, boiled down: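 Antagonist mode: AR-bla HEK293 cells co-treated with test compounds and agonist R1881 for 16 h at 37C, 5% CO2. Beta-lactamase activity read as FRET fluorescence after 2 h room-temperature substrate loading.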

Experiment [4] has the same target. The experiment can be described thus: qHTS assay to identify small molecule agonists of the androgen receptor (AR) signaling pathway (AID 743036; active = well fitted activation curve with a large enough effect in the signal ratio in the repeat runs, with a control signal flat, not every such curve was filed as active; the % refers to the signal ratio). In a few lines: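 In this Tox21 qHTS, 2,000 HEK293 AR-bla cells per well were incubated with compounds for 16 h at 37C and 5% CO2. Fluorescence intensity was recorded 2 h after adding LiveBLAzer B/G FRET substrate at room temperature.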

For experiment [5] the target is unchanged. The experiment can be described thus: qHTS assay to identify small molecule agonists of the androgen receptor (AR) signaling pathway using the MDA cell line (AID 743040; note: nearly all actives have a fitted effect of over 20% in size). In a few lines: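 Luciferase agonist assay: 16 h compound exposure at 37C without CO2 in MDA-kb2 AR-luc cells, whose MMTV promoter responds to both AR and GR. Luminescence measured after 30 min room-temperature incubation with ONE-Glo.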

The nature of experiment [6]: qHTS assay to identify small molecule antagonists of the androgen receptor (AR) signaling pathway using the MDA cell line - cell viability counter screen (AID 743041; note: nearly all actives have a fitted effect of over 45% in size; note: potency is the fitted concentration of half-maximal effect). In a few lines:
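Viability read by CellTiter-Fluor fluorescence in the same wells as the antagonist screen, added after 15.5 h of a 16 h, 37C exposure. Human breast carcinoma MDA-kb2 AR-luc cells, compounds co-dosed with agonist R1881.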

The target of experiment [7] is Androgen receptor (Homo sapiens) (UniProt P10275). Put plainly: qHTS assay to identify small molecule antagonists of the androgen receptor (AR) signaling pathway using the MDA cell line (AID 743042; note: nearly all actives have a fitted effect of over 55% in size). In a few lines:
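Antagonist mode: compounds plus R1881 agonist added to MDA-kb2 AR-luc cells, incubated 16 h at 37C. Luciferase reporter luminescence quantified, with multiplexed CellTiter-Fluor readout for cell viability.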

The nature of experiment [8]: qHTS assay to identify small molecule antagonists of the thyroid receptor (TR) signaling pathway - cell viability counter screen (AID 743064). Note: nearly all actives have a fitted effect of over 50% in size. In a few lines: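 Counter screen for cytotoxicity: compound plus T3 (1 nM final) on GH3.TRE-Luc cells, 23.5 h at 37 °C, then fluorescence viability readout with CellTiter-Fluor.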
A short description of experiment [9]: qHTS assay to identify small molecule antagonists of the thyroid receptor (TR) signaling pathway (AID 743065). Note: series mostly up to about 70 µM; nearly all actives have a fitted effect of over 55% in size. The method, boiled down:
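Antagonism measured as loss of luciferase signal in GH3 cells stably carrying a TRE-luciferase reporter, co-treated with compound and T3 (1 nM final) for 23.5 h at 37 C. Viability was read in the same well by CellTiter-Fluor.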

For experiment [10], the system named is thyroid hormone receptor (rat, GH3 cells). Put plainly: qHTS assay to identify small molecule agonists of the thyroid receptor (TR) signaling pathway (AID 743066; calls by dose curve; note: potency is the fitted concentration of half-maximal effect).
Experiment [11] addresses Estrogen receptor (Homo sapiens) (UniProt P03372). Put plainly: qHTS assay to identify small molecule antagonists of the estrogen receptor alpha (ER-alpha) signaling pathway (AID 743069; active = well fitted curve in the direction sought with a large enough effect in the signal ratio in the repeat runs, not every such curve was filed as active; the % refers to the signal ratio). The method, boiled down: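 Antagonist mode: compounds in DMSO were co-added with 17beta-estradiol to ER-alpha-bla HEK293 cells (2% charcoal-stripped serum) and left 18 h at 37C. Reporter inhibition was measured as FRET fluorescence after 2 h LiveBLAzer substrate at room temperature.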

The nature of experiment [12]: qHTS assay to identify small molecule antagonists of the estrogen receptor alpha (ER-alpha) signaling pathway - cell viability counter screen (AID 743074; calls by dose curve;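 note: HEK293 cells carrying ER-alpha-UAS-bla reporter stimulated with 17beta-estradiol; nearly all actives have a fitted effect of over 45% in size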).
Experiment [13] has as its target Estrogen receptor (Homo sapiens) (UniProt P03372). The experiment can be described thus: qHTS assay to identify small molecule agonists of the estrogen receptor alpha (ER-alpha) signaling pathway (AID 743075; calls by dose curve;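 note: HEK293 GripTite cells with ER-alpha and UAS-driven beta-lactamase reporter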).
Experiment [14] shares this target. The experiment can be described thus: qHTS assay to identify small molecule agonists of the estrogen receptor alpha (ER-alpha) signaling pathway using the BG1 cell line (AID 743079). Note: nearly all actives have a fitted effect of over 20% in size.
Experiment [15] is described as follows: qHTS assay to identify small molecule antagonists of the estrogen receptor alpha (ER-alpha) signaling pathway using the BG1 cell line (AID 743080; calls by dose curve;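 note: BG1 cells stimulated with 17beta-estradiol alongside compound; series mostly up to about 70 µM; nearly all actives have a fitted effect of over 25% in size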). The method, boiled down:
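Quantitative HTS on the Tox21 10K library: BG1 cells with endogenous ER-alpha and ERE-luciferase reporter, 17beta-estradiol stimulation, 21.5 h compound exposure, luminescence endpoint with parallel fluorescence cytotoxicity counter-read.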

The nature of experiment [16]: qHTS assay to identify small molecule antagonists of the estrogen receptor alpha (ER-alpha) signaling pathway using the BG1 cell line - cell viability counter screen (AID 743081).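 Note: compound given together with 17beta-estradiol as the ER stimulus; series mostly up to about 70 µM; nearly all actives have a fitted effect of over 45% in size.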
The next experiment deals with Aromatase (Homo sapiens) (UniProt P11511). The experiment can be described thus: qHTS assay to identify aromatase inhibitors (AID 743083).
Experiment [17] in a line: qHTS assay for identifying genotoxic compounds that show differential cytotoxicity against isogenic chicken DT40 cell lines with known DNA damage response pathways - Rad54/Ku70 mutant cell line (AID 743015). Note: nearly all actives have a fitted effect of over 60% in size. Note: potency is the fitted concentration of half-maximal effect.
Experiment [18] is described as follows: qHTS assay to identify small molecule antagonists of the androgen receptor (AR) signaling pathway - cell viability counter screen (AID 743033; note: nearly all actives have a fitted effect of over 45% in size).

Unmarked numbers belong to inactive results. Records with an inconclusive call do not appear. Activity calls are given as the source filed them. Unless noted, calls come from the whole dose curve; as a rule, active = well fitted curve in the direction sought with a large enough effect in the repeat runs; inconclusive = weak or mixed curves; inactive = no such curve, though single readings can be large; an effect the other way counts as inactive or inconclusive.

Sequence of Aromatase (Homo sapiens) (P11511 whole entry, looked up): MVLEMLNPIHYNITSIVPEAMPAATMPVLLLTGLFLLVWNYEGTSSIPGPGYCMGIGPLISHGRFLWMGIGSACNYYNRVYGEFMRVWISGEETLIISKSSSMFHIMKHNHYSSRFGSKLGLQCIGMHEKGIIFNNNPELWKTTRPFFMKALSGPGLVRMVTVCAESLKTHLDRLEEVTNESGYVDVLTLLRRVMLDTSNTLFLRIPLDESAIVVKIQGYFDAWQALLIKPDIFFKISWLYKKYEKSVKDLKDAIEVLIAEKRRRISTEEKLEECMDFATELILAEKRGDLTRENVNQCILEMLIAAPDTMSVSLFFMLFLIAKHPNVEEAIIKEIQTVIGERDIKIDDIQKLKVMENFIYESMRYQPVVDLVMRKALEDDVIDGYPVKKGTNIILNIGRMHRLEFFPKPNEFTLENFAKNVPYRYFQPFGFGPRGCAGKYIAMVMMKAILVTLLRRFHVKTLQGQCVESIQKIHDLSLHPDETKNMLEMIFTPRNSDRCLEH
Sequence of Estrogen receptor (Homo sapiens) (P03372 whole entry, looked up): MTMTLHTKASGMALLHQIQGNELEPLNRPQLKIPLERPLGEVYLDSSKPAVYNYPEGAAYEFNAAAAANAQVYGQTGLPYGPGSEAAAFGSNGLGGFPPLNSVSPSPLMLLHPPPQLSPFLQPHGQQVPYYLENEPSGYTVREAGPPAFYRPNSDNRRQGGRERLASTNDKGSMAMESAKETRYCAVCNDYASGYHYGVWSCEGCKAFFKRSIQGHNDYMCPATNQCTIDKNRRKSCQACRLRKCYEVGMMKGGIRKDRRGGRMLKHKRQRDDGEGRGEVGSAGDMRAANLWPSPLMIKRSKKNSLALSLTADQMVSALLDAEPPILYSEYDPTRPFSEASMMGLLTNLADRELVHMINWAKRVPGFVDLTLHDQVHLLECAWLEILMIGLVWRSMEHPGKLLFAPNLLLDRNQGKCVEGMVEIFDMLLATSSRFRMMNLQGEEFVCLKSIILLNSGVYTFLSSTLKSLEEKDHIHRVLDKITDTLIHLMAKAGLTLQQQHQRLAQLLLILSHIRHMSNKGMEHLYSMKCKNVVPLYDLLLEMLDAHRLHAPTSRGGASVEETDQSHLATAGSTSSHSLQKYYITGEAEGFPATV
Sequence of Androgen receptor (Homo sapiens) (P10275 whole entry, looked up): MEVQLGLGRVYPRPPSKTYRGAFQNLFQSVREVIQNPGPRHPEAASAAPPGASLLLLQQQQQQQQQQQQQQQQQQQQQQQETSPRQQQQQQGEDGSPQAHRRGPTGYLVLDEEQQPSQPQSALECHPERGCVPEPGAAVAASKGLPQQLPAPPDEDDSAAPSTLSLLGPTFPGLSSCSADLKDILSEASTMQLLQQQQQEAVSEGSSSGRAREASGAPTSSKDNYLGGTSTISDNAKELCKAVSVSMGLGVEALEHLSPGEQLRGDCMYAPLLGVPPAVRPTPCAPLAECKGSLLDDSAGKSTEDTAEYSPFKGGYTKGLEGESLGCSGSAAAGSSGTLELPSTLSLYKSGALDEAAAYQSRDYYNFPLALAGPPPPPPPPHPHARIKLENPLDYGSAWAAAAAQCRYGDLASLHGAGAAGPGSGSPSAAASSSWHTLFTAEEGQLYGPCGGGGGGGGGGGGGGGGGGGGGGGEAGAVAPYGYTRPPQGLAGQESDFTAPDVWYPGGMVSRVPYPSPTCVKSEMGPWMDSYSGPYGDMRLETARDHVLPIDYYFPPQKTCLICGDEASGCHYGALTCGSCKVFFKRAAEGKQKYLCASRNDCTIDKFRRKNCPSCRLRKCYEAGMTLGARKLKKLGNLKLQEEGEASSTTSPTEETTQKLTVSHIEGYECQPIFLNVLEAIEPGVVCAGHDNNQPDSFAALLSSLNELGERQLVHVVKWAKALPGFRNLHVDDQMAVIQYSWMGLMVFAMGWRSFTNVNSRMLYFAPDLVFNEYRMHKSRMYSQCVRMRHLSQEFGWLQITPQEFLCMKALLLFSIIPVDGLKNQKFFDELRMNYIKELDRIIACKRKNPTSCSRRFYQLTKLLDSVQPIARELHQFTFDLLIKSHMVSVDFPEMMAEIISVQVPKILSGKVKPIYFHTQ

With `CN1CCN(C(c2ccccc2)c2ccccc2)CC1`, the Potency entry in experiment [1], in [2], in experiment [3], in experiment [4], in experiment [5] and in experiment [6] was “inactive” each time. In addition, the Potency result in [7], in [8], in [9], in [10], in [11] and in experiment [12] was “inactive” each time. The Potency result (in [13]; in [14]; in experiment [15]; in experiment [16]; with Aromatase (Homo sapiens)) was “inactive” each time.

`Nc1ncn([C@H]2C[C@H](O)[C@@H](CO)O2)c(=O)n1`: the Potency entry (in experiment [1]; in experiment [6]; in experiment [9]; in experiment [12]; in experiment [16]; in the experiment with Aromatase (Homo sapiens)) was “inactive” throughout. Also, the Potency in [2] is 0.106 µM (active); in experiment [17] it was 0.0298 µM (active); in experiment [10] it was 3.35 µM (active).

`NCc1ccccc1Sc1ccccc1CO`: the Potency result in experiment [1], in experiment [3], in experiment [4], in [5], in experiment [6] and in experiment [7] was “inactive” in each case. Also, the Potency entry in experiment [9], in [10], in experiment [11], in [12], in experiment [13] and in [14] was “inactive” throughout. Further, the Potency entry (in experiment [15]; in experiment [16]; in the experiment with Aromatase (Homo sapiens)) was “inactive” throughout. Moreover, the Potency is 5.96 µM (active) in experiment [2] and 29.8 µM (active) in experiment [17].

On to `NCCCN1CCOCC1`, for which the Potency result in experiment [1], in experiment [2], in experiment [17], in experiment [4], in experiment [5] and in experiment [7] was “inactive” each time. Also, the Potency result in experiment [8], in experiment [9], in [10], in [11], in experiment [12] and in [13] was “inactive” each time. In addition, the Potency result (in experiment [14]; in experiment [15]; in [16]; with Aromatase (Homo sapiens)) was “inactive” in each case. For the same molecule, the Potency in experiment [6] is 30.6 µM (active).

Consider `c1ccc(-c2ccccn2)nc1`, for which the Potency entry in experiment [1], in experiment [18], in [4], in [5], in experiment [6] and in experiment [7] was “inactive” each time. In addition, the Potency entry in experiment [8], in experiment [9], in [10], in experiment [11], in experiment [12] and in experiment [13] was “inactive” in each case. Moreover, the Potency result (in experiment [14]; in [15]; in [16]; with Aromatase (Homo sapiens)) was “inactive” throughout. In addition, in [2], the Potency is 24.3 µM (active).

For `c1ccc(CNCCNCc2ccccc2)cc1`, the Potency result in experiment [1], in experiment [2], in [18], in experiment [6], in [8] and in experiment [10] was “inactive” each time. Also, the Potency result in [11], in experiment [12], in experiment [13], in [14], in experiment [15] and in experiment [16] was “inactive” each time. In the experiment with Aromatase (Homo sapiens), the Potency entry was “inactive”.

With `CCOc1ccc(O)cc1`, the Potency entry in experiment [1], in [18], in experiment [6], in experiment [8], in [9] and in experiment [10] was “inactive” throughout. Further, the Potency entry (in experiment [12]; in experiment [13]; in [14]; in experiment [15]; in [16]; with Aromatase (Homo sapiens)) was “inactive” throughout. Also, the Potency in [2] is 54.5 µM (active).

Take `CCC(Cl)CCC(Cl)C(Cl)CC(Cl)C(Cl)C(Cl)CCl` (stereo not given): the Potency entry in experiment [1], in experiment [2], in experiment [18], in experiment [9], in experiment [10] and in experiment [12] was “inactive” throughout. For the same molecule, the Potency result (in experiment [16]; with Aromatase (Homo sapiens)) was “inactive” throughout.

As to `CCCCC(CC)COC(=O)COc1ccc(Cl)cc1Cl` (stereo not given), the Potency entry in experiment [1], in experiment [2], in [17], in experiment [18], in experiment [6] and in [9] was “inactive” throughout. The Potency result in experiment [10], in [11], in experiment [12], in experiment [13], in [14] and in experiment [15] was “inactive” in each case. Also, the Potency entry (in [16]; in the experiment with Aromatase (Homo sapiens)) was “inactive” in each case.

As for `CC(=O)[O][Al]`, the Potency result in experiment [1], in [2], in experiment [17], in [18], in experiment [6] and in experiment [8] was “inactive” each time. In addition, the Potency entry (in experiment [10]; in [12]; in [16]; in the experiment with Aromatase (Homo sapiens)) was “inactive” in each case.

With `CCCCCCCCCCCc1ccccc1`, the Potency entry in [1], in [18], in experiment [6], in experiment [8], in experiment [9] and in [10] was “inactive” in each case. In addition, the Potency result (in [11]; in [13]; in [14]; in experiment [15]; in experiment [16]; with Aromatase (Homo sapiens)) was “inactive” each time. Moreover, the Potency in [2] is 60.3 µM (active).

On to `CC(C)CC(=O)C1C(=O)c2ccccc2C1=O`, for which the Potency result in experiment [1], in [2], in [4], in experiment [5], in experiment [6] and in experiment [7] was “inactive” in each case. In addition, the Potency result in [8], in [12], in experiment [13], in [14], in experiment [15] and in [16] was “inactive” throughout. For the same molecule, the Potency entry with Aromatase (Homo sapiens) was “inactive”. Moreover, the Potency in [3] was 49 µM (active).

As to `Nc1ccc(S(=O)(=O)Nc2ccccc2)cc1`, the Potency entry in [1], in experiment [2], in [17], in [18], in [6] and in [9] was “inactive” throughout. Further, the Potency entry (in experiment [10]; in experiment [12]; in experiment [16]; in the experiment with Aromatase (Homo sapiens)) was “inactive” in each case.

As to `COc1ccc(C(=O)N2CCN(CC(=O)N3CCOCC3)CC2)cc1`, the Potency result in [1], in experiment [2], in [17], in experiment [18], in experiment [6] and in experiment [9] was “inactive” each time. Further, the Potency entry in experiment [10], in experiment [11], in experiment [12], in experiment [13], in experiment [14] and in experiment [15] was “inactive” in each case. The Potency entry (in [16]; with Aromatase (Homo sapiens)) was “inactive” in each case.

Turning to `CC(=O)[O][Al][O]C(C)=O`, the Potency result in experiment [1], in experiment [2], in [18], in [6], in experiment [10] and in [12] was “inactive” each time. Besides, the Potency entry (in experiment [15]; in [16]; with Aromatase (Homo sapiens)) was “inactive” each time.
